The target in experiment [1] is Tyrosyl-DNA phosphodiesterase 1 (Homo sapiens) (UniProt Q9NUW8). The experiment is described as follows: Confirmation Assay for Inhibitors of Tyrosyl-DNA Phosphodiesterase (TDP1) (AID 489007). Further: potency means the concentration at half of the fitted maximal effect; nearly all actives have a fitted effect of over 40% in size. The note with it: recombinant human TDP1 enzymatic activity, dose-response. Put shortly: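 Tdp1 1 nM + cpd, 15 min RT; add biotin/phosphotyrosine-FITC oligo 15 nM, 5 min RT; add AS donor/acceptor beads 10 ug/ml, 10 min RT; read AlphaScreen. No-enzyme wells = max signal.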
Chain of Tyrosyl-DNA phosphodiesterase 1 (Homo sapiens) (Q9NUW8 whole entry, looked up): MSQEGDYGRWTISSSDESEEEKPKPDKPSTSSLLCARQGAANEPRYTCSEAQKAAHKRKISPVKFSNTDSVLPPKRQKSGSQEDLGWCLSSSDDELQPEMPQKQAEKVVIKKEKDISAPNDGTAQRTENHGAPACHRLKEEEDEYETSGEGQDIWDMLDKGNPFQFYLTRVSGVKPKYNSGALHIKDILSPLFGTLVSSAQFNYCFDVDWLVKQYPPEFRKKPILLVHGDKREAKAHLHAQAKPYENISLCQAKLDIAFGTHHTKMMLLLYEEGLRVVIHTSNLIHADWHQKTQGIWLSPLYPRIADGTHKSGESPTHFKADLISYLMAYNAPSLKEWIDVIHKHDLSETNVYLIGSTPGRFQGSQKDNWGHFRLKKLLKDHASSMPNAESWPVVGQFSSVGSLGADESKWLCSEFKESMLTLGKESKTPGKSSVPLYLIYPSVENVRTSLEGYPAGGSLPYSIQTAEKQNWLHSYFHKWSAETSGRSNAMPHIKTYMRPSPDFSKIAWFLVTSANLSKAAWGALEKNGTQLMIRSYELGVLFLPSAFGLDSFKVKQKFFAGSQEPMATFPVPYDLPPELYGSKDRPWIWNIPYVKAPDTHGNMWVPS

The target of experiment [2] is Glucocorticoid receptor (Homo sapiens) (UniProt P04150). The experiment is described as follows: GR-EFC Redistribution (AID 451; calls by dose curve; further: potency means the concentration at half of the fitted maximal effect). The following applies: CHO-K1 GR-EFC translocation, beta-gal luminescence, 2 h. Put shortly:
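CHO-K1 cells stably expressing nuclear-localized β-gal enzyme acceptor and GR fused C-terminally to the enzyme donor fragment; ligand-driven nuclear translocation restores β-gal by complementation. Compounds titrated up to 46 uM final, 2 h at 37 °C; luminescence read.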

The target in experiment [3] is 3',5'-cyclic-AMP phosphodiesterase 4B (Homo sapiens) (UniProt Q07343). Description: qHTS Assay for Inhibitors of PDE-IV (AID 607; active means well fitted activation curve with a large enough effect in the main read-out, with a control signal flat, not every such curve was filed as active). The following applies: HEK293 ACTOne CNG channel cells, membrane potential fluorescence; series mostly up to 22.9 µM. The gist of the method: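 HEK293 ACTOne cells with CNG channel (1000/well), endogenous PDE4; membrane potential dye, compounds up to 22.9 uM final. Fluorescence Ex 535/Em 590; RO 20-1724 (100 uM final) as reference.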
Chain of 3',5'-cyclic-AMP phosphodiesterase 4B (Homo sapiens) (Q07343 whole entry, looked up): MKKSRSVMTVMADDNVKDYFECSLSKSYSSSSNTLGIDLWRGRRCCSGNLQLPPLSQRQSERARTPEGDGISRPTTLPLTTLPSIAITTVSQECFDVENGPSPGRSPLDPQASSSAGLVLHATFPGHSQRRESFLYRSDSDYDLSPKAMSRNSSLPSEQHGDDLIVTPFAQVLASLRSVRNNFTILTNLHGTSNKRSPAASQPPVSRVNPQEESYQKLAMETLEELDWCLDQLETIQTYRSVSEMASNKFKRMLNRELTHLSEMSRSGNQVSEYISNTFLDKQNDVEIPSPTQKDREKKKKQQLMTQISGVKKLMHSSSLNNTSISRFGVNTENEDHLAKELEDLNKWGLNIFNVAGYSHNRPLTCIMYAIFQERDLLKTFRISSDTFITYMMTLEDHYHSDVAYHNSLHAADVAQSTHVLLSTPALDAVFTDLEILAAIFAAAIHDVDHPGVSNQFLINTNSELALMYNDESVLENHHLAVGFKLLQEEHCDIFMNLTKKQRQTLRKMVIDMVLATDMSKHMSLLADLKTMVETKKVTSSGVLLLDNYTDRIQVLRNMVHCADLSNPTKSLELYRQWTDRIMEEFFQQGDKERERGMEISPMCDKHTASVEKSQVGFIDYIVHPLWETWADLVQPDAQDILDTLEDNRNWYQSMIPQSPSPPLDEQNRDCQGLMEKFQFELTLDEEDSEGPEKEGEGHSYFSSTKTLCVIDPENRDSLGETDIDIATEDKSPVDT
A general note: Quantitative high-throughput screening tests each substance at several concentrations.

Experiment [4] has as its target Cytochrome P450 2C9 (Homo sapiens) (UniProt P11712). The experiment is described as follows: qHTS Assay for Inhibitors and Substrates of Cytochrome P450 2C9 (AID 883). Further: nearly all actives have a fitted effect of over 60% in size. The following applies: recombinant CYP2C9, luciferin-H luminescence, 60 min; series mostly up to 57.1 µM. The gist of the method:
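A luminogenic readout tracked human CYP2C9 (10nM) converting deoxyluciferin (100uM, at KM) in 25mM KPO4 during 60 min at 37C with regenerated NADPH. Values normalized to 57uM sulphaphenazole as complete inhibition.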

Experiment [5] concerns the target Cytochrome P450 2D6 (Homo sapiens) (UniProt P10635). The experiment is described as follows: qHTS Assay for Inhibitors and Substrates of Cytochrome P450 2D6 (AID 891).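 Further: luciferin methyl ether substrate demethylated by CYP2D6 with NADPH regeneration; nearly all actives have a fitted effect of over 60% in size.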 The following applies: recombinant CYP2D6, luciferin-ME EGE luminescence; series mostly up to 57.1 µM. The gist of the method: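 Human CYP2D6 (5 nM) with 30 uM Luciferin-ME EGE (at Km) in 100 mM KPO4, compound preincubated 10 min, then NADPH regeneration system for 60 min at room temperature. Luciferin read by luminescence; normalized to 1.43 uM quinidine.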

Experiment [6] concerns the target Cytochrome P450 2C19 (Homo sapiens) (UniProt P33261). The experiment is described as follows: qHTS Assay for Inhibitors and Substrates of Cytochrome P450 2C19 (AID 899). Further: nearly all actives have a fitted effect of over 60% in size. The following applies: recombinant CYP2C19, luciferin-H EGE luminescence; series mostly up to 57.1 µM. Put shortly:
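NADPH-dependent conversion of Luciferin-H EGE (10uM, at KM) by 5nM enzyme in 50mM KPO4, 60 min at 37C following 10 min compound preincubation. Stopped with luciferin detection buffer; luminescence read after 20 min.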

In experiment [7] the target is Mitogen-activated protein kinase 10 (Mus musculus) (UniProt Q61831). The experiment is described as follows: JNK3 AlphaScreen Assay (AID 530; active means well fitted curve in either direction with a large enough effect, not every such curve was filed as active;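 further: kinase came from lysate of stimulated human HepG2 cells; signal reports phosphorylation of biotinylated GST-cJun 1-79 at Ser73 with 10 µM ATP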). The note with it: JNK3 lysate, c-Jun phosphorylation; series mostly up to 57.1 µM. Put shortly:
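Inhibitors reduce antibody binding to phosphorylated biotin-cJun, lowering AlphaScreen luminescence. Lysates from HepG2 cells pre-activated by IL-1beta plus TNF-alpha supplied JNK3; compounds were titrated.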
For orientation: Alpha assays give light when donor and acceptor beads are brought close together.

Experiment [8] concerns the target Tumor susceptibility gene 101 protein (Homo sapiens) (UniProt Q99816). The experiment is described as follows: qHTS Assay for Iinhibitors of HIV-1 Budding by Blocking the Interaction of PTAP/TSG101: Hit Validation (AID 651600). Further: nearly all actives have a fitted effect of over 70% in size. The following applies: PTAP peptide/TSG101 UEV interaction, biochemical assay; series mostly up to 57.5 µM. Put shortly: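 Fluorescence polarization binding assay: Tsg101 binding domain (10 uM final) pre-dispensed with compounds, then FITC-labeled PTAP-motif peptide (50 nM final) added; 20 min at r.t. in HEPES pH 7.5 buffer with NaCl, Tween 20, EDTA, TCEP.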

In experiment [9] the target is Ubiquitin carboxyl-terminal hydrolase 1 (Homo sapiens) (UniProt O94782). The experiment is described as follows: Inhibitors of USP1/UAF1: Pilot qHTS (AID 504865).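 Further: rhodamine fluorescence freed from ubiquitin-rhodamine substrate followed over time; top concentration of the series differs between compounds; nearly all actives have a fitted effect of over 35% in size.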 The note with it: purified USP1/UAF1, Ub-rhodamine cleavage fluorescence; series mostly up to 114 µM. Put shortly:
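USP1/UAF1 complex (1nM) preincubated with compound 15 min at room temperature, then Ub-Rho substrate (150nM final) added. Fluorescence read kinetically at 480/540 nm, 6 reads every 60 seconds. Buffer: 50mM HEPES pH 7.8, 0.5mM EDTA, 0.1 mg/ml BSA, 1mM TCEP, 0.01% Tween-20.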

The nature of experiment [10]: S16 Schwann cell viability assay (CellTiter-Glo assay) (AID 624031).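 Further: native untransfected S16 rat Schwann cells; cellular ATP luminescence as a viability measure; nearly all actives have a fitted effect of over 70% in size.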 The following applies: S16 rat Schwann cells viability, 24 h; series mostly up to 57.5 µM. Put shortly:
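Concentration-effect curves come from CellTiter-Glo luminescence of S16 rat Schwann cells after 24 h compound exposure. Each reading was normalized to DMSO wells (0%) and wells without cells, and curves were ranked by r2 and response magnitude.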
In general terms: Cellular ATP, detected with luciferase, serves as a proxy for viable cell number.

Experiment [11] in a line: S16 Schwann cell PMP22 intronic element firefly luciferase assay (AID 624032). Further: nearly all actives have a fitted effect of over 30% in size. The note with it: S16 rat Schwann cells, PMP22 element FLuc, 24 h; series mostly up to 57.5 µM. Put shortly: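 Rat S16 Schwann cells stably carrying a PMP22 intronic element-driven Fluc reporter were seeded overnight, then exposed to compounds for 24 h at 37 °C. Luminescence was normalized to PTC124 (positive control) and DMSO (0% activity).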

Experiment [12] is described as follows: S16 Schwann cell PMP22 intronic element beta-lactamase assay (AID 624044; calls by dose curve; further: nearly all actives have a fitted effect of over 15% in size). The following applies: S16 rat Schwann cells, PMP22 element beta-lactamase FRET, 24 h; ratio activity, negative = inhibition: at 38.3 µM (top of the series). The gist of the method: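 Rat S16 Schwann cells with beta-Lac driven by a PMP22 intronic element, compound-treated 24 h at 37 °C. LiveBLAzer FRET B/G read: 460 nm normalized to potassium clavulanate vs DMSO; 535 nm FRET as viability; concentration-effect curves classified.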

The subject of experiment [13] is DIV17. The experiment is described as follows: qHTS profiling for inhibitors of Plasmodium falciparum proliferation (AID 504749). Further: nearly all actives have a fitted effect of over 60% in size. The note with it: P. falciparum in erythrocytes, SYBR Green DNA, 72 h; series mostly up to 28.7 µM. The gist of the method:
(§1)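 Parasite proliferation within erythrocytes, 72 h exposure. Endpoint: SYBR Green I fluorescence after overnight lysis at room temperature. Controls: 0.29 uM artemisinin, DMSO.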

Experiment [14] deals with W2. Described as above. The following applies: P. falciparum in erythrocytes, SYBR Green DNA, 72 h; series mostly up to 28.7 µM. Put shortly:
as §1

The structures appear in SMILES notation. Values without a mark were called inactive. Records with an inconclusive call do not appear. Active and inactive are the calls of the source. Unless noted, the call rests on the fitted dose curve; in most records, active means well fitted curve in the direction sought with a large enough effect; inconclusive means small, poorly fitted or top-dose-only effect, or another doubt; inactive means no such curve, though single readings can be large; an effect the other way counts as inactive or inconclusive. Where only a bound is given, the exact number is not on record here.

Chain of Ubiquitin carboxyl-terminal hydrolase 1 (Homo sapiens) (O94782 whole entry, looked up): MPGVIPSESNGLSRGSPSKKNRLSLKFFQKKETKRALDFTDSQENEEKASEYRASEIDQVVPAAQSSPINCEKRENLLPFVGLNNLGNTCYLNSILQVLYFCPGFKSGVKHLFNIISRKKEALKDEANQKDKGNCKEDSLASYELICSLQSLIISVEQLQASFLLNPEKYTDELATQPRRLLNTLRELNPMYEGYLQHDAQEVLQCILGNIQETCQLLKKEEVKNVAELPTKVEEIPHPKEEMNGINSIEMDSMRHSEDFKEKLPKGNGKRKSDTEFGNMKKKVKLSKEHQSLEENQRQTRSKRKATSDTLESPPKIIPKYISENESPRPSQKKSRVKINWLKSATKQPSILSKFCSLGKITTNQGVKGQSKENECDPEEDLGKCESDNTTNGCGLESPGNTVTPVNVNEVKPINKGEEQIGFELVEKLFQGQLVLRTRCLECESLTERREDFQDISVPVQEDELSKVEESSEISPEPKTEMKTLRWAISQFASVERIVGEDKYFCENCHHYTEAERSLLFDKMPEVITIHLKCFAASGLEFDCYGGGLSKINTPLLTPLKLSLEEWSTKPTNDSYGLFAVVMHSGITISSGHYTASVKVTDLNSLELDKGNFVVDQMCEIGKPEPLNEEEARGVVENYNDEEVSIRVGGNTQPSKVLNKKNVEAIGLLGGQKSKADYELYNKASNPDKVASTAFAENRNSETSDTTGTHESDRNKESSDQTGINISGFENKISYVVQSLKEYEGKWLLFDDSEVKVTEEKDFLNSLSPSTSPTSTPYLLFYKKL
Chain of Glucocorticoid receptor (Homo sapiens) (P04150 whole entry, looked up, the tested form may be a part): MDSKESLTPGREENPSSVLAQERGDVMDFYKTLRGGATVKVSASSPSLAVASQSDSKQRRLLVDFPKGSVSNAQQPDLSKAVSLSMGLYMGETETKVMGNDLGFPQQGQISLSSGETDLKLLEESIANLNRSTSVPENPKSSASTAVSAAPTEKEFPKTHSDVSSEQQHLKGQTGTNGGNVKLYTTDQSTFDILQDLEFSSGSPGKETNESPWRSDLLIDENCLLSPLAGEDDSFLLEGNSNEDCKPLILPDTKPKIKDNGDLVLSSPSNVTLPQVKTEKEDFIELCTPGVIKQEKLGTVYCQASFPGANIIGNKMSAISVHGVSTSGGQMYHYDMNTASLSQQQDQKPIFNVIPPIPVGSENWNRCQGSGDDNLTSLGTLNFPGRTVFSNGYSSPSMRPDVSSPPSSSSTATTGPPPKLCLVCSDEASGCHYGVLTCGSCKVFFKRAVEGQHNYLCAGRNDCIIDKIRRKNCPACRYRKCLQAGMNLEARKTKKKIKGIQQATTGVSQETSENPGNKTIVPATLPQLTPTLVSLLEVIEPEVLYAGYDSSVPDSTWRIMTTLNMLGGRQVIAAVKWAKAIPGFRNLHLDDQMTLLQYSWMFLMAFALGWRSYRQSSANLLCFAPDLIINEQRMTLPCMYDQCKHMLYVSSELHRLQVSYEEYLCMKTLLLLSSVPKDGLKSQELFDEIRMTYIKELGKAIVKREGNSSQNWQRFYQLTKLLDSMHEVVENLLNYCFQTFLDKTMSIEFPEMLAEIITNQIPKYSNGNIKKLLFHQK
Chain of Cytochrome P450 2D6 (Homo sapiens) (P10635 whole entry, looked up): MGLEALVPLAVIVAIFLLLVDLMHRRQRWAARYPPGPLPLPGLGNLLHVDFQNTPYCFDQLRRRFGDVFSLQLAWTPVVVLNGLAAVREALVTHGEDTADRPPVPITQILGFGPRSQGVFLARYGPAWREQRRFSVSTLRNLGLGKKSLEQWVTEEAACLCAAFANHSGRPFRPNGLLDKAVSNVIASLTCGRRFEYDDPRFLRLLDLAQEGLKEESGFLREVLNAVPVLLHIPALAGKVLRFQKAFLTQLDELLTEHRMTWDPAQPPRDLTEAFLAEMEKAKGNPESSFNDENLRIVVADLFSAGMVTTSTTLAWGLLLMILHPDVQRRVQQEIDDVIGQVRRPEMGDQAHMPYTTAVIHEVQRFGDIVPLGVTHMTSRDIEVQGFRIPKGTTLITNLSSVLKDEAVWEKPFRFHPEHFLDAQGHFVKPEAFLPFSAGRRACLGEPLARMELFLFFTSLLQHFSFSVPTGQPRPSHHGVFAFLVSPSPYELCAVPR
Chain of Cytochrome P450 2C9 (Homo sapiens) (P11712 whole entry, looked up): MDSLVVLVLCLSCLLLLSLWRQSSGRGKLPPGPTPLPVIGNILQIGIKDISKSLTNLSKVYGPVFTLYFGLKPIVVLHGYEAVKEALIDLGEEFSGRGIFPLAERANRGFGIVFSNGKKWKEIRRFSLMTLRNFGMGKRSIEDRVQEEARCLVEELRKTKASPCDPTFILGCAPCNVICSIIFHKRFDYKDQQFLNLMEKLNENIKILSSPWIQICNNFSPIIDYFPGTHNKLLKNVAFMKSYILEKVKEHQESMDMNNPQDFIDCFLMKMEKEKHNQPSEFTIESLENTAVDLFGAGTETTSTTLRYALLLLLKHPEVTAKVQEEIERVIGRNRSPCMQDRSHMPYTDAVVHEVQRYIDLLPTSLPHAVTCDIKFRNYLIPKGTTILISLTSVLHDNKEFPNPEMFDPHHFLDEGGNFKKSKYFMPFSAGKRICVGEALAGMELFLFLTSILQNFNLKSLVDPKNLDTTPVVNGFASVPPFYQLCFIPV
Chain of Tumor susceptibility gene 101 protein (Homo sapiens) (Q99816 whole entry, looked up, the tested form may be a part): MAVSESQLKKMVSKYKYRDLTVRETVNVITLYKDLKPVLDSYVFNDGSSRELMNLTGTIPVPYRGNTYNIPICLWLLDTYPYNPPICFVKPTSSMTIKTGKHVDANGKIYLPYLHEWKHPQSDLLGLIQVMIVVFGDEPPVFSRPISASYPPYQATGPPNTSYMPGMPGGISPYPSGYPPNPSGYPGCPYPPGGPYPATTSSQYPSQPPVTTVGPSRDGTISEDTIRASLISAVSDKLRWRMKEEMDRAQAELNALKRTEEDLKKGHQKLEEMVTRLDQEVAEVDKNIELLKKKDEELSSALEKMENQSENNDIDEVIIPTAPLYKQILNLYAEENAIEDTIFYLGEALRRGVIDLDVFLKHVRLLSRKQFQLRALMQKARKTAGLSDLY
Chain of Cytochrome P450 2C19 (Homo sapiens) (P33261 whole entry, looked up): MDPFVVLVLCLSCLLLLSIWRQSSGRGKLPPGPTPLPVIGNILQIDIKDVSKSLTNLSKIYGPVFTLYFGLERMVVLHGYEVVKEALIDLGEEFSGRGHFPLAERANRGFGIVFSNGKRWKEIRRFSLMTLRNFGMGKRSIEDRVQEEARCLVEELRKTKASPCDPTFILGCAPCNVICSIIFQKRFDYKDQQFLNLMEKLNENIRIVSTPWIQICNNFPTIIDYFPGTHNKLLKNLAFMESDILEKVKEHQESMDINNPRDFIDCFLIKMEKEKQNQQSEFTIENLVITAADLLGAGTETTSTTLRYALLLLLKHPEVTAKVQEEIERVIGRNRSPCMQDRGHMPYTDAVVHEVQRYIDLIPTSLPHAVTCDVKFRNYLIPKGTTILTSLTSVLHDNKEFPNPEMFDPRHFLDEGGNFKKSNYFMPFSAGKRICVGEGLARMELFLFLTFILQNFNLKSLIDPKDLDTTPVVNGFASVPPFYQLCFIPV

On to `COc1ccc(CCN2C(=O)C3C4CC(C5C(C(N)=O)=NOC45)C3C2=O)cc1OC` (stereo not drawn), for which the Potency in experiment [1] was 112 µM (active).

With `NCCC[C@@H](CC(=O)N[C@@H]1CCCC[C@H]1C(=O)N[C@H](CC(=O)N[C@@H](CCC(=O)O)CC(=O)O)Cc1ccccc1)NC(=O)C[C@H](Cc1ccccc1)NC(=O)[C@@H]1CNCC[C@H]1N`, the Potency in [2] was above 46 µM. For the same compound, the Potency result in experiment [3], in experiment [4], in [5] and in experiment [6] was “inactive” in each case.

In the case of `CC(C)C[C@@H](CC(=O)N[C@@H](CCCN)CC(=O)N[C@@H]1CCNC[C@H]1C(=O)N[C@H](CC(=O)N[C@@H](CCC(=O)O)CC(=O)O)CC(C)C)NC(=O)[C@@H]1CCCC[C@H]1N`, the Potency in experiment [2] was above 46 µM. Moreover, the Potency result in [7], in [3] and in [5] was “inactive” each time.

In the case of `Cc1cc(C)c(C#N)c(SCc2ccccc2)n1`, the Potency in [1] was 112 µM (active).

`Cc1cc(C(=O)O)ccc1-c1ccc(/C=C2\NC(=O)N(Cc3ccc(F)cc3)C2=O)o1`: the Potency in [1] is 4.47 µM (active).

`CC(=O)Nc1ccc2nc3c(=O)[nH]c(=O)[nH]c3nc2c1`: the Potency in experiment [1] is 4.47 µM (active). In addition, the Potency result in experiment [8] was “inactive”.

On to `Nc1cc([N+](=O)[O-])ccc1N1C(=O)CCCC1=O`, for which the Potency in [1] is 15.8 µM (active).

Take `CC(c1ncncc1F)[C@](O)(Cn1cncn1)c1ccc(F)cc1F` (stereo partly drawn): the Potency entry in experiment [9], in [10], in experiment [11], in experiment [12], in [13] and in experiment [14] was “inactive” each time.

As to `CC[C@@H](C)C(N)C(=O)O` (stereo partly drawn), the Potency entry in experiment [9], in [10], in experiment [11], in [13] and in experiment [14] was “inactive” throughout.

Take `O=C1CCCC(O)=C1N=Nc1ccc(C(=O)O)cc1`: the Potency in experiment [1] is 1.41 µM (active).

Turning to `Cc1cnc(C(=O)O)cn1`, the Potency entry in experiment [9], in experiment [10], in experiment [11], in [12], in [13] and in experiment [14] was “inactive” in each case.

With `CCOC(=O)N1CCC(N2Cc3cccc(C(=O)NCc4ccc5c(c4)OCO5)c3C2=O)CC1`, the Potency in [1] is 15.8 µM (active).

`CC(C)CN(C(=O)COC(=O)c1cc2c(s1)CCC2)C1CCS(=O)(=O)C1` (stereo not drawn): the Potency in [1] is 44.7 µM (active).

For `O=C(O)C1Cc2ccccc2CN1C(=O)COc1ccc(Br)cc1` (stereo not drawn), the Potency in experiment [1] is 15.8 µM (active).

As for `OCC1O[C@@H](O[C@@H]2C(CO)OC(O)C(O)C2O)C(O)C(O)C1O` (stereo partly drawn), the Potency entry in experiment [9], in [10], in experiment [11], in experiment [12], in experiment [13] and in experiment [14] was “inactive” throughout.

As for `Cc1ccc(NC(=O)c2noc3c2CCC3)cc1C`, in experiment [1], the Potency was 12.6 µM (active).

Source of the values: PubChem BioAssay (NCATS).
